# RORg inh = ROR gamma (mouse) transcription inhibition. Drosophila S2 Gal4-RORgamma UAS-luciferase reporter, 20 h. Potency, µM (highest dose often 53.6 µM), for the others: at the highest dose activity change, negative = inhibition, most hits filed as inhibitors. 310,000 compounds, 5.4% hits; also: potency is read from the fitted curve at half-maximal effect; % is scaled to controls: 0 for no effect and ±100 for the full control effect; nearly all actives have a fitted effect of over 60% in size
# Target sequence (P51450 whole entry, looked up, the tested form may be a part): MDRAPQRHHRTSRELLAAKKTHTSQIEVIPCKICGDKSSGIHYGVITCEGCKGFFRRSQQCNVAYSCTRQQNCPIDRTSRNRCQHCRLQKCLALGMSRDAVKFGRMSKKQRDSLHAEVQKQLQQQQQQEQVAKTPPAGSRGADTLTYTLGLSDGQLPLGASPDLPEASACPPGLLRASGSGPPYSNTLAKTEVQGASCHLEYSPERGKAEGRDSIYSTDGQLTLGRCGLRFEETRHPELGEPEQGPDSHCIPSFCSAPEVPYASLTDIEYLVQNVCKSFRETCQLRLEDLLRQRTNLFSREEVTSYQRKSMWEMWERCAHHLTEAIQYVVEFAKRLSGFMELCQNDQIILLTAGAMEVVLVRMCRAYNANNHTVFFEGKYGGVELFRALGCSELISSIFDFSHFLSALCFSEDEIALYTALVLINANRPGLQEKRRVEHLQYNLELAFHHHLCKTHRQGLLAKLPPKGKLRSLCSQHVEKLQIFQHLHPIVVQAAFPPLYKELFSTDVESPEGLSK
#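 In this cell-based reporter format, copper sulfate (700 uM final) drives Gal4–ROR gamma fusion expression from a metallothionein promoter in Drosophila Schneider cells; compounds preincubated 1 hr, reporter read after 20 hr at ambient temperature.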
# TGFb inhibitor = inhibitors of TGF-b signaling | HepG2 CAGA-GFP TGF-b/SMAD3 reporter, GFP fluorescence, 18 h; TGF-beta stimulated, 500 pg/mL final | Potency, µM (titrated, usually from 46.1 µM), without a hit: at the top dose activity, negative = inhibition, most hits filed as inhibitors | 410,000 compounds, 1.2% hits | AID 588855; also: potency is read from the fitted curve at half-maximal effect; % is scaled to controls: 0 for no effect and ±100 for the full control effect; nearly all actives have a fitted effect of over 65% in size
#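 Per well, imaged GFP fluorescence of HEPG2 CAGA-GFP cells gives the signal; cells get compound, then TGF-beta (500 pg/mL final), 18 h at 37 degrees C; %Activity versus -TGF-beta and +DMSO controls.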
# HepG2 tox-1 = counter-screen for TGF-b inhibitors: cytotoxicity in HepG2 cells; HepG2 CAGA-GFP viability, ATP luminescence, 18 h; AID 588856; Potency, µM (doses to about 46.1 µM), without a hit: top-dose activity change, negative = cytotoxicity, actives largely listed as cytotoxic; 410,000 compounds, 0.76% hits; also: potency is read from the fitted curve at half-maximal effect
#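 HepG2 CAGA-GFP cells (1000/well, DMEM with 1% FBS) received compound, then TGF-beta at 500 pg/mL final, and were incubated 18 hours at 37 degrees C. Viability was read by CellTiter-Glo luminescence. Media-only wells were set as complete cell-killing and DMSO as no toxicity.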
# ATXN2 expr inh = ATXN2 expression inhibition; HEK-293 ATXN2-luciferase reporter, luminescence, 24 h; Potency, µM (titrated, usually from 57 µM), without a hit: at the top dose activity change, negative = inhibition, actives largely listed as inhibitors; 360,000 compounds, 0.72% hits; also: potency is read from the fitted curve at half-maximal effect; % is scaled to controls: 0 for no effect and ±100 for the full control effect; nearly all actives have a fitted effect of over 55% in size
#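 ATXN2-luciferase reporter cells (luciferase flanked by upstream and downstream ATXN2 gene portions) were treated 24 h at 37 °C with compounds at up to 57 uM. SteadyGlo luminescence gave expression; GF-AFC fluorescence gave viability.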
# ATXN viability = cell viability loss in ATXN counter-screen; 400,000 compounds, 0.49% hits; Potency, µM (series often up to 56.7 µM), hits mostly cytotoxic; S2 cells (HEK-293 line with an ATXN2-luciferase reporter) viability, CellTiter-Fluor protease fluorescence, 24 h; AID 651635; also: potency is read from the fitted curve at half-maximal effect; nearly all actives have a fitted effect of over 40% in size
# VP16 counter = inhibits Gal4-VP16 luciferase reporter, ROR gamma counter-screen | Potency, µM (titrated, usually from 53.6 µM), inactives show top-dose activity, negative = inhibition, actives largely listed as inhibitors | Drosophila S2 Gal4-VP16 UAS-luciferase, luminescence, 20 h | 310,000 compounds, 3.5% hits;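 also: Gal4-VP16 expression switched on by copper sulfate through the metallothionein promoter; potency is read from the fitted curve at half-maximal effect; % is scaled to controls: 0 for no effect and ±100 for the full control effect; nearly all actives have a fitted effect of over 50% in size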
# TGFb confirm = TGF-b pathway inhibition, cherry-pick retest | Potency, µM (top dose mostly 46.1 µM), without a hit: at the top dose activity, negative = inhibition, hits mostly inhibitors | HepG2 CAGA-GFP TGF-b reporter, GFP fluorescence, 18 h; cells stimulated with TGF-beta, 500 pg/mL | AID 720534 | 1,600 compounds, 63% hits | shares compounds with TGFb inhibitor; also: potency is read from the fitted curve at half-maximal effect; % is scaled to controls: 0 for no effect and ±100 for the full control effect; nearly all actives have a fitted effect of over 65% in size
# HepG2 tox-2 = HepG2 cytotoxicity, TGF-b inhibitor counterscreen; shares compounds with TGFb inhibitor; HepG2 CAGA-GFP viability, ATP luminescence, 18 h; cells stimulated with TGF-beta, 500 pg/mL; Potency, µM (highest dose often 46.1 µM), without a hit: top-dose activity, negative = cytotoxicity, actives largely listed as inhibitors; 1,600 compounds, 27% hits; AID 720535; also: potency is read from the fitted curve at half-maximal effect; % is scaled to controls: 0 for no effect and ±100 for the full control effect; nearly all actives have a fitted effect of over 70% in size
# TGFb CCL64 inh = orthogonal confirmation of TGF-b inhibitors in CCL64 cells | shares compounds with TGFb inhibitor | CCL64 CAGA-GFP reporter, TGF-b stimulated, GFP fluorescence, 18 h | Potency, µM (top dose mostly 46.1 µM), for inactives: top-dose activity, negative = inhibition, usual class: inhibitors | 1,600 compounds, 41% hits | AID 720536; also: potency is read from the fitted curve at half-maximal effect; nearly all actives have a fitted effect of over 65% in size
# COP TGFb inh = TGF-b inhibition validated with COP promoter; 1,600 compounds, 3% hits; HepG2 COP-GFP TGF-b reporter, GFP fluorescence, 18 h; cells stimulated by added recombinant TGF-beta; Potency, µM (titrated, usually from 46.1 µM), for inactives: top-dose activity, negative = inhibition, most hits filed as inhibitors; shares compounds with TGFb inhibitor; AID 720537; also: potency is read from the fitted curve at half-maximal effect; nearly all actives have a fitted effect of over 70% in size
# SKNSH spheroid = reduced viability of SK-N-SH 3D spheroids, orthogonal test; shares compounds with ATXN2 expr inh; SK-N-SH 3D spheroid viability, PI/Hoechst imaging, 72 h; Potency, µM (series often up to 30.7 µM), usual class: inhibitors; 65 compounds, 70% hits; AID 1347135
# SJ-GBM2 3D tox = lowers viability of SJ-GBM2 3D spheroids; shares compounds with ATXN2 expr inh; SJ-GBM2 3D spheroid viability, PI/Hoechst imaging, 72 h; Potency, µM (doses to about 30.7 µM), hits mostly inhibitors; 65 compounds, 80% hits; AID 1347136
# Daoy 3D tox = kills Daoy spheroids in orthogonal 3D test. Potency, µM (top dose mostly 30.7 µM), usual class: inhibitors. shares compounds with ATXN2 expr inh. AID 1347137. 65 compounds, 50% hits. Daoy 3D spheroid viability, PI/Hoechst imaging, 72 h
# TC32 3D casp = TC32 spheroid caspase-3/7 activation, orthogonal screen; Potency, µM (titrated, usually from 30.7 µM), most hits filed as inhibitors; TC32 3D spheroids, caspase-3/7 fluorescence imaging, 24 h; 65 compounds, 30% hits; shares compounds with ATXN2 expr inh
# TC32 spheroid = reduced viability of TC32 3D spheroids, orthogonal test | shares compounds with ATXN2 expr inh | TC32 3D spheroid viability, PI/Hoechst imaging, 72 h | Potency, µM (series often up to 30.7 µM), most hits filed as inhibitors | 65 compounds, 60% hits | AID 1347139
# MG63 spheroid = reduced viability of MG-63 (6-TG R) 3D spheroids, orthogonal test; shares compounds with ATXN2 expr inh; MG-63 (6-TG R) 3D spheroid viability, PI/Hoechst imaging, 72 h; Potency, µM (doses to about 30.7 µM), hits mostly inhibitors; 65 compounds, 50% hits
# RD 3D tox = RD 3D spheroid viability loss | shares compounds with ATXN2 expr inh | RD rhabdomyosarcoma 3D spheroid viability, PI/Hoechst imaging, 72 h | Potency, µM (highest dose often 30.7 µM), most hits filed as inhibitors | 65 compounds, 50% hits | AID 1347141
# Numbers without * were called inactive; i = inactive; ? = inconclusive; . = no result given; ! = a repeat was not active. This is a sample that favours compounds with a hit; in the whole collection about 6.1% have one here. Calls follow the shape of the dose curve; as a rule, active = well fitted curve in the direction sought with a large enough effect; inconclusive = small, poorly fitted or top-dose-only effect, or another doubt; inactive = no such curve, though single readings can be large; an effect the other way counts as inactive or inconclusive.
SMILES,RORg inh,TGFb inhibitor,HepG2 tox-1,ATXN2 expr inh,ATXN viability,VP16 counter,TGFb confirm,HepG2 tox-2,TGFb CCL64 inh,COP TGFb inh,others
CC(=O)N1CCN(CC(=O)Nc2ccc(C)c(S(=O)(=O)N(C)C)c2)CC1,4%,-2%,-4%,-12%,i,-16%,.,.,.,.,
O=C(NC(Nc1nc2ccc([N+](=O)[O-])cc2s1)(C(F)(F)F)C(F)(F)F)c1ccccc1Cl,6.3µM*,0.45µM*,-55%,?,?,0.89µM*,0.92µM*,1µM*,1.5µM*,82%,
CC(C)C[C@H]1CNC(=S)N1C[C@H]1CCCN1C[C@H](Cc1ccc(O)cc1)N1C[C@H](Cc2ccccc2)N(CC2CCCCCC2)C1=S,.,?,-20%,0%,?,.,?,-4%,?,3%,
CCCCCCC[C@@H](C/C=C/CCC(=O)N(C)C/C(=C/Cl)C/C(=C\C(=O)N1CC(OC)=CC1=O)OC)OC,.,0.71µM*,-70%,?,22µM*,.,0.73µM*,?,7.3µM*,-3%,
CCOc1ccc(C(=O)c2cc([N+](=O)[O-])ccc2N2CCOCC2)cc1,7%,1.1µM*,-32%,5%,i,-7%,?,-3%,0.73µM*,1%,
CCc1nc(N)nc(N)c1-c1ccc(Cl)cc1,6%,?,-36%,?,i,-4%,.,.,.,.,SKNSH spheroid=?;SJ-GBM2 3D tox=0.91µM*;Daoy 3D tox=?;TC32 3D casp=i;TC32 spheroid=?;MG63 spheroid=?;RD 3D tox=?
C[C@@H]1C[C@H]2[C@@H]3CCC4=CC(=O)C=C[C@]4(C)[C@@]3(Cl)[C@@H](O)C[C@]2(C)[C@@]1(OC(=O)c1ccco1)C(=O)CCl,.,-4%,-42%,?,?,.,.,.,.,.,SKNSH spheroid=i;SJ-GBM2 3D tox=?;Daoy 3D tox=i;TC32 3D casp=i;TC32 spheroid=i;MG63 spheroid=i;RD 3D tox=i
C[C@H]1[C@@H](OC(=O)CCC(=O)O)O[C@@H]2O[C@@]3(C)CC[C@@H]4[C@H](C)CC[C@@H]1[C@@]24OO3,.,.,.,?,.,.,.,.,.,.,SKNSH spheroid=?;SJ-GBM2 3D tox=1.3µM*;Daoy 3D tox=i;TC32 3D casp=?;TC32 spheroid=?;MG63 spheroid=?;RD 3D tox=0.91µM*
Cc1c(C(=O)NCC2COCCO2)cnn1-c1ncc2c(n1)-c1ccccc1CC2 (stereo not given),.,.,.,.,i,.,.,.,.,.,
CN(C)S(=O)(=O)c1cc(NC(=O)CSc2nn(-c3ccc(Cl)cc3)c(=S)s2)ccc1Cl,?,11µM*,4%,?,i,-2%,3.7µM*,?,?,45%,
COc1cccc(Nc2ncc3nc(-c4cccs4)c(=O)n(C[C@H]4CCCO4)c3n2)c1,?,.,.,.,.,-15%,.,.,.,.,
NC(=O)c1ccc(-c2nc(-c3ccc4c(c3)OCO4)c(-c3ccccn3)[nH]2)cc1,11%,.,.,-8%,.,-19%,.,.,.,.,
OC1(c2ccc(Cl)cc2)CCN(Cc2cn[nH]c2-c2ccc(F)cc2)CC1,23%,4µM*,-32%,-29%,i,-10%,?,?,26µM*,70%,

# Assay outcomes: PubChem BioAssay, National Center for Advancing Translational Sciences (NCATS)
